Assay outcomes: PubChem BioAssay, National Center for Advancing Translational Sciences (NCATS)
A selection: hits, their analogues and other compounds. The true share with any hit is near 19%.
Cycloheximide cs: counter-screen hit for Shiga toxin inhibitors, cycloheximide; cell reporter, cycloheximide protein synthesis inhibition counterscreen; max response, %; 12% of 300,000 active; AID 2314; in the data active = max response mostly above about 13%, no sharp cut-off; inactive = mostly below about 14%; note: read at 38.3 µM for the half of the compounds with a filed dose; 0% is about no effect
Pf growth 96h: P. falciparum growth inhibition at 96 hours. 6.9% of 320,000 active. P. falciparum luciferase reporter growth, 96 h. Potency, µM (top dose mostly 28.7 µM), inactives show at the highest dose activity change, negative = inhibition, usual class: inhibitors; note: potency is the fitted concentration of half-maximal effect; % is set by controls: 0 for no effect and ±100 for the full control effect
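Parasite growth measured via integrated firefly luciferase reporter in P. falciparum. Infected erythrocytes at 2% hematocrit, 0.05% parasitemia final were treated 96 hours at 37 C under 5% CO2, and luminescence was read.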
MARV entry inh: inhibitors of Marburg virus binding or cell entry | Marburg virus pseudotyped entry inhibition, cell reporter | Potency, µM (top dose mostly 37.8 µM), for the others: at the highest dose activity change, negative = inhibition, actives largely listed as inhibitors | 1.8% of 300,000 active; calls by dose curve; tested in HEK293 cells; note: potency is the fitted concentration of half-maximal effect; % is set by controls: 0 for no effect and ±100 for the full control effect
LASV entry inh: Lassa virus entry inhibition; Lassa virus pseudotype entry inhibition, cell reporter; Potency, µM (doses to about 37.9 µM), inactives show top-dose activity change, negative = inhibition, most hits filed as inhibitors; 1.2% of 300,000 active; calls by dose curve; tested in HEK293 cells; note: potency is the fitted concentration of half-maximal effect; % is set by controls: 0 for no effect and ±100 for the full control effect; nearly all actives have a fitted effect of over 50% in size
Pf growth 48h: P. falciparum growth inhibition at 48 hours (one generation) | P. falciparum luciferase growth in erythrocytes, 48 h | Potency, µM (highest dose often 28.7 µM), without a hit: at the top dose activity change, negative = inhibition, usual class: inhibitors | AID 504832 | 5.9% of 310,000 active; note: potency is the fitted concentration of half-maximal effect; % is set by controls: 0 for no effect and ±100 for the full control effect
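In quantitative HTS format, infected erythrocytes bearing luciferase-reporter parasites were treated for a single generation at 37 C. Luminescence after adding detection reagent served as the growth measure.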
Shiga toxin inh: Shiga toxin inhibition. 9.2% of 290,000 active. Vero cells, Shiga toxin protein synthesis inhibition reporter. AID 2315. inhibition, % at 38.7 µM; in the data active = inhibition mostly above about 28%, no sharp cut-off; inactive = mostly below about 43%; note: 0% is about no effect
Starred values were filed as active, the others as inactive; ? = inconclusive; . = no result given; + = active, no number; [ ] = dose if it differs, or a comment. Unless noted, calls come from the whole dose curve; as a rule, active = well fitted inhibition curve with a large enough effect; inconclusive = small, poorly fitted or top-dose-only effect, or another doubt; inactive = no such curve, though single readings can be large or run the other way.

SMILES	Cycloheximide cs	Pf growth 96h	MARV entry inh	LASV entry inh	Pf growth 48h	Shiga toxin inh
CCN1CCN(c2cc(C)c3cc(NC(=O)/C=C/c4cccc(OC)c4OC)ccc3n2)CC1	.	.	7.1µM*	?	.	.
CCC(OC(=O)CN1C(=O)C(=O)c2ccccc21)C(=O)Nc1ccccc1OC (stereo unspecified)	-6	?	-11%[46.1 µM]	19%	0%	-5
Cc1ccc(N(CC(O)CN(C)C)S(=O)(=O)c2ccccc2)cc1 (stereo unspecified)	-7	?	1%	?	8%	-4
O=C(CSc1nnnn1C1CC1)Nc1cc(S(=O)(=O)N2CCCC2)ccc1Cl	.	.	?	-22%[46.1 µM]	.	.
Cc1cc(C)nc(Nc2n[nH]c(-c3ccccc3Br)n2)n1	48*	.	14%	5%	33%	110*
CCOC(=O)c1c(NC(=O)COC(=O)c2ccccc2NC)sc(C(=O)N(C)C)c1C	-2	5.2µM*	?	?	?	-10
Cc1nonc1CC(=O)NC1CC(C)(C)Cc2c1cnn2-c1ccc(F)cc1 (stereo unspecified)	14*	?	-27%	-8%	-1%	33*
COc1cccc(-c2nc(-c3ccc(NC(=O)c4cccs4)cc3)no2)c1	56*	4.1µM*	2%	-3%	16%	64*
Cc1ccc[n+](CC(=O)c2ccc(-c3ccccc3)cc2)c1	-1	?	-12%	-7%	-28%	-9
COc1ccc([N+](=O)[O-])cc1NC(=O)c1cn(-c2ccc(C)c(C)c2)c(=O)c2ccccc12	-1	12µM*	11%	0%	-8%	-2
C#CCOc1nc2c(c(=O)n(C)c(=O)n2C)n1Cc1ccccc1	0	-13%	.	.	-4%	-11
O=C(Nc1nncs1)c1cc2c(s1)CCC2	21*	190%	?	-10%[46.1 µM]	169%	30*
CCOC(=O)c1cc(NC(=O)Cc2ccc(S(=O)(=O)N3CCOCC3)s2)cc(C(=O)OCC)c1	.	5.2µM*	?	?	10µM*	.
O=C(O)c1cccc(NC(=S)NC(=O)c2ccc(-c3ccc(Cl)cc3)o2)c1	21	324%	?	?	54%	100*
Cc1nc2cc(-c3ccc(Cl)cc3)nn2c(C)c1CCC(=O)N1CCN(c2ccccc2)CC1	.	.	4%[46.1 µM]	5%[46.1 µM]	.	.
CCOc1cccc(C(=O)Nc2cccc(NC(=O)c3ccco3)c2)c1	25*	23%	?	-24%	-8%	25
O=C(Nc1ccccc1C(=O)NCCc1ccccc1)c1ccco1	37*	.	-22%	-14%	48%	44
O=C(Cn1c(-c2ccccc2Cl)nc2ccccc21)Nc1cccc(Cl)c1	-2	?	12%	21%	-26%	-6
COc1ccc(NC(=O)CCc2nnc3ccc(NCc4ccc5c(c4)OCO5)nn23)cc1	-4	?	.	.	-18%	-3
CCn1cc(C(=O)NC(C)CCc2ccccc2)c(=O)c2cc(S(=O)(=O)N(C)C)ccc21 (stereo unspecified)	-8	43%	?	6.3µM*	6.6µM*	-12
CC(=O)Nc1cccc(C(=O)NC2CCCc3c2cnn3-c2cc(C)cc(C)c2)c1 (stereo unspecified)	25*	?	?	?	-8%	24
COc1cc(CNn2cn[nH]c2=S)ccc1OCC(=O)NC(C)(C)C	-4	3%	-4%[46.1 µM]	?	1%	-5
Cc1cccc(NCc2ccc(Br)cc2)n1	35*	-5%	?	?	-26%	109*
CN(CC(=O)Nc1cccc(F)c1)C(=O)CCCNC(=O)c1ccc(Cl)cc1	.	125%	-2%[46.1 µM]	16%	132%	.
Cc1cccc(-c2nc3cc(NC(=O)Cc4ccc(Cl)cc4)ccc3o2)c1	.	.	.	-1%[46.1 µM]	.	.
SMILES	Cycloheximide cs	Pf growth 96h	MARV entry inh	LASV entry inh	Pf growth 48h	Shiga toxin inh
CC1CCCCN1CCNC(=O)c1ccc2c(c1)N(Cc1ccccc1)C(=O)c1ccccc1S2(=O)=O (stereo unspecified)	-4	?	?	?	5.2µM*	-9
NC(=O)COC(=O)c1c2c(nc3ccccc13)CCCCC2	7	-13%	.	.	-20%	-23
COCCn1c(C)cc(C(=O)CSc2nc(C)c(C)c(C)n2)c1C	11	?	13%[46.1 µM]	-5%	-26%	24
CCOc1ccc(NC(=O)CN(C)C(=O)CCCOc2ccc(Cl)c(C)c2)cc1OCC	11	?	?	?	-18%	-22
CCC1CCCCN1CCCNC(=O)CN1C(=O)c2cccnc2Oc2ccc(C)cc21 (stereo unspecified)	-8	?	.	19%[46.1 µM]	9%	-5
COc1ccc(NC(=O)OCC(C)C)cc1OC	21*	.	?	4%	46%	50*
Cc1ccsc1S(=O)(=O)N1CCCC(CCC(=O)NCc2ccccc2F)C1 (stereo unspecified)	7	14%	.	.	-9%	14
Cc1ccc(N/N=C(\C#N)C(N)=S)cc1C	9	-19%[5.75 µM]	.	.	25%[5.75 µM]	20
Clc1ccccc1-c1nc(-c2cccnc2)no1	25*	59%	7%	?	52%	83*
O=C(CCl)c1ccc2c(c1)CCN2C(=O)C1CC1	12	10µM*	.	.	-15%	19
CN(C)c1ccc(/C=N/NC(=O)CN(c2cccc(Cl)c2)S(C)(=O)=O)cc1Br	-1	.	?	?	13µM*	-17
O=C(COC(=O)c1c2c(nc3ccccc13)CCCCC2)c1ccc(Cl)s1	9	?	7%	10%	-26%	78*
Cc1cc(N2CCCC2)ccc1NC(=O)CN1C(=O)NC(C)(c2ccccc2)C1=O (stereo unspecified)	-1	-1%	12%[46.1 µM]	3%	-23%	-13
COc1ccc(C(=O)NCCNc2ccc([N+](=O)[O-])cc2)cc1	-2	14%[5.75 µM]	-24%	10%	-17%	-4
COc1ccc(NC(=O)c2sccc2-n2cccc2)cc1	18	-8%	-21%	10%	?	25
CCOC(=O)CNC(=O)c1cccs1	1	-25%	4%	-2%	21%	21
COCC(CN1CCN(C2=NS(=O)(=O)c3ccccc32)CC1)OC(=O)c1ccc(OC)cc1 (stereo unspecified)	-2	?	-10%	5%	2%	-10
O=C(C1CCC(C(=O)N2CCc3ccccc32)CC1)N1CCc2ccccc21 (stereo unspecified)	-2	8.3µM*	0%	1%	2%	1
